Assay outcomes from PubChem.
ELG1 genotox: genotoxicity induction in ELG1-luciferase HEK293T cells; HEK293T ELG1-luciferase reporter, luminescence, 16 h; Potency, µM (doses to about 46 µM), without a hit: at the highest dose activity change, positive = activation, hits mostly activators; 330,000 tested, 1.3% active; also: % of control where 0% means no effect; nearly all actives have a fitted effect of over 60% in size
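HEK293T cells expressing luciferase-tagged ELG1 were treated with compound or DMSO for 16 hr at 37°C. Luciferase activity was then read after 30 min with ONE-Glo at room temperature; rising signal flags genetic stress.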
ELG1 DNA repair: blocks ELG1-dependent DNA repair in HEK293T cells | HEK293T ELG1-luciferase reporter, luminescence, 16 h; DNA damage induced by 5-fluorouridine | Potency, µM (series often up to 46.1 µM), without a hit: at the highest dose activity change, negative = inhibition, most hits filed as inhibitors | 330,000 tested, 2.3% active | AID 504467; also: % is scaled to controls: 0 for no effect and ±100 for the full control effect; nearly all actives have a fitted effect of over 55% in size
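Quantitative HTS, concentration-response format. 2,000 cells/well co-treated with 5-fluorouridine and compound, 16 hr in 5% CO2 at 37 °C; ONE-Glo luminescence read after 30 min.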
FLuc counter: counter-screen for miR-21 project: firefly luciferase inhibitors or activators. P08659. purified FLuc, Km substrates, luminescence inhibition. Potency, µM (top dose mostly 57.5 µM), without a hit: at the highest dose activity change, negative = inhibition, usual class: inhibitors. 360,000 tested, 6.9% active;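 also: plate controls were vehicle for no effect and reference inhibitor for full effect; nearly all actives have a fitted effect of over 55% in size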
Target sequence (P08659 whole entry, looked up): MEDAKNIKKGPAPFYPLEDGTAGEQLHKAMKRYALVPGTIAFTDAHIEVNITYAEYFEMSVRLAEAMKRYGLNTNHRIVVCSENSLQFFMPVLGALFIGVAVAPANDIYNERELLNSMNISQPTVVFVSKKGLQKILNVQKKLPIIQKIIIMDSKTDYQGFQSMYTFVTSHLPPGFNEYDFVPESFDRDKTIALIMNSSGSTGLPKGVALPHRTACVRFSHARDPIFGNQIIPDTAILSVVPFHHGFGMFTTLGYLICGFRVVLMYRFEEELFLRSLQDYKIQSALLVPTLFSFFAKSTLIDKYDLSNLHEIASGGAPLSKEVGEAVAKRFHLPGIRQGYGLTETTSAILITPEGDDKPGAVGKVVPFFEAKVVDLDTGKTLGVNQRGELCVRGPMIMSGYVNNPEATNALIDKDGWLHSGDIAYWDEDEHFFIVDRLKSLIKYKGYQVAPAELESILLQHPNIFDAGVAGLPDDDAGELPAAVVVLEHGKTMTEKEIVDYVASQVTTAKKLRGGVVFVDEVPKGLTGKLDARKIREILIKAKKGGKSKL
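Biochemical qHTS of compounds, final roughly 60 µM downward over six points, against 10 nM purified firefly luciferase using Km concentrations of substrates (10 uM D-luciferin, 10 uM ATP) in Tris acetate pH 7.5 buffer; luminescence output.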
SMN2 splice enh: SMN2 splice variant enhancement. HEK293 SMN2-luciferase splicing reporter, luminescence, 30-36 h. Potency, µM (highest dose often 46.1 µM), inactives show top-dose activity change, positive = activation, most hits filed as activators. 210,000 tested, 2.8% active; also: % of control where 0% means no effect; nearly all actives have a fitted effect of over 55% in size
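HEK293 cells carry an SMN2 […]–luciferase reporter in which exon 7 inclusion puts luciferase in frame. Cells were plated 10-12 h before compound addition, then incubated 30-36 h at 37C. ONE-Glo luminescence was read; sodium butyrate at 4.5 mM final served as control.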
NPC1 prom act: activates the NPC1 promoter. Huh7 NPC1 promoter luciferase reporter, 24 h. Potency, µM (highest dose often 9.22 µM), inactives show at the highest dose activation, usual class: activators. 320,000 tested, 2.4% active. AID 485313; also: % of control where 0% means no effect; nearly all actives have a fitted effect of over 60% in size
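Stably transfected Huh7 (NPC1 promoter→luciferase), 1500 cells/well in Opti-MEM + 10% FBS, 2 h settle, then compound 24 h at 37 °C. Luminescence after 10 min with Amplite reagent.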
Rab9 promoter act: activates the Rab9 promoter; 320,000 tested, 2.8% active; Huh7 Rab9 promoter-luciferase reporter, luminescence, 24 h; Potency, µM (highest dose often 9.22 µM), without a hit: at the highest dose activation, negative = inhibition, usual class: activators; also: % of control where 0% means no effect; nearly all actives have a fitted effect of over 60% in size
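Quantitative HTS format; Huh7 Rab9-luciferase reporter cells (1500/well) receive compound 2 h post-plating, incubate 24 h at 37 °C, then get luciferase reagent for 10 min before luminescence reading.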
Active calls of the source: *; ? = inconclusive; nt = not tested or not shown. In the library only some 9.2% were active in any assay of this set; here they are far more common. Calls follow the shape of the dose curve; as a rule, active = well fitted curve in the direction sought with a large enough effect; inconclusive = small, poorly fitted or top-dose-only effect, or another doubt; inactive = no such curve, though single readings can be large; an effect the other way counts as inactive or inconclusive. Potency is read from the fitted curve at half-maximal effect.

SMILES	ELG1 genotox	ELG1 DNA repair	FLuc counter	SMN2 splice enh	NPC1 prom act	Rab9 promoter act
Cc1cc(NC(=O)CSc2nc3ccccc3cc2C#N)no1	18%	?	?	nt	?	?
COc1ccc(C(=O)C2CCCN(C3Cc4ccccc4C3)C2)c(OC)c1 (stereo unspecified)	24%	?	27µM*	nt	30%	?
C=C1C(=O)C=C2CN(C(=O)c3ccccc3)[C@@](Cc3ccc(F)cc3)(C(=O)OC)[C@@H]12	-8%	2.9µM*	-12%	-84%	-39%	-49%
Cc1ccc2c(COC(=O)c3ccc(C)c(C)c3)cc(=O)oc2c1	6%	?	6%	nt	20%	?
CC(=O)c1ccc(NC(=O)c2ccc3c(=O)n4c(nc3c2)CCCCC4)cc1	-8%	?	-19%	nt	-6%	2%
CCN(CC)CCN(C(=O)c1cc2c(ccc3ccccc32)oc1=O)c1nc2cc3c(cc2s1)OCCO3	18µM*	?	-8%	nt	11%	12%
CCC(=O)N1CCc2cc(S(=O)(=O)NCCC(=O)NCc3ccc(OC)cc3)ccc21	nt	nt	-8%	-4%	nt	nt
O=C(Nc1cccc(F)c1)c1ccccc1	9%	?	?	2%	?	?
O=C(Nc1ccc(S(=O)(=O)NC2CCCCC2)cc1)c1ccco1	0%	?	1%	-24%	-6%	2%
CC1CCCCN1C(=O)COC(=O)c1cc([N+](=O)[O-])ccc1N (stereo unspecified)	10%	?	?	nt	2%	14%
CC1(c2ccc([N+](=O)[O-])cc2)Nc2ccccc2S1 (stereo unspecified)	?	?	21µM*	nt	?	?
CCc1ccccc1NC(=O)CN(C)C(=O)CSc1nnc(Nc2cccc(C)c2)s1	-1%	?	12µM*	9%	1%	-1%
CCCCCCCCCCn1c2c(c(=N)c3c1CCC3)CCC2	-11%	?	3%	-55%	-42%	-42%
Cc1nc2ccc(NC(=O)CCS(=O)(=O)c3ccccc3)cc2s1	15%	?	?	16µM*	24%	28%
COc1cccc(NC(=O)CN(C)C(=O)Cn2cnc3ccccc3c2=O)c1	2%	1%	1%	nt	0%	-7%
Cc1ccc(NC(=O)c2ccc([N+](=O)[O-])cc2Cl)nc1	?	?	12µM*	5µM*	2.5µM*	2.8µM*
COc1ccc(C(=O)OCc2csc(C)n2)c(O)c1	?	?	15µM*	2%	?	?
O=C(c1ccc(Cn2c(=O)[nH]c3ccccc3c2=O)cc1)N1CCN(c2ccc(F)cc2)CC1	2%	18µM*	1%	-19%	0%	-2%
Cc1ccc(-c2csc(NC(=O)c3ccco3)n2)cc1C	?	?	8.5µM*	nt	2.2µM*	4µM*
COc1ccc(C2=NCN(c3ccc(C)cc3)C(=S)N2)cc1	16µM*	?	12µM*	?	?	2.8µM*
O=C(CSc1nc(O)cc(=O)[nH]1)N1c2ccccc2CCc2ccccc21	-3%	-4%	-3%	nt	1%	-3%
Oc1ccc(/C=N/N2CCOCC2)c(O)c1O	-14%	-3%	?	9%	-4%	6%
COc1ccc(OC)c(/C=C2\Oc3cc(OCC(=O)N4CCC[C@H]4C(=O)O)ccc3C2=O)c1	1%	22%	?	nt	0%	5%
COc1ccc(C(=O)Nc2cc3c4c(c2)CC(=O)N4CCC3)c(OC)c1	?	?	15µM*	nt	?	?
O=Cc1ccc(OC(=O)c2cccnc2)cc1	-3%	9%	3%	-8%	-4%	1%
SMILES	ELG1 genotox	ELG1 DNA repair	FLuc counter	SMN2 splice enh	NPC1 prom act	Rab9 promoter act
COc1ccc(-c2c(-c3cc(OC)cc(OC)c3)n(C)c3ccc(-c4cc(F)cc(OC)c4)cc23)cc1	6%	12%	2%	nt	-1%	-4%
Cc1ccc(Cn2c(SCc3ccc(C(=O)O)cc3)nc3cccnc32)cc1	nt	nt	17µM*	-3%	nt	nt
COc1ccc(/C=N/Nc2nc3ccccc3s2)cc1O	2.3µM*	?	0.24µM*	17%	?	?
COc1ccc(OC)c(NC(=O)c2ccc3nc(-c4ccccc4)c(-c4ccccc4)nc3c2)c1	-4%	23µM*	4%	1%	0%	4%
CC(=O)OCC(=O)Nc1ccc([N+](=O)[O-])cc1Cl	-6%	17%	-1%	-10%	0%	-3%
NNc1nc2c(-c3ccc(F)cc3)nnn2c2ccccc12	?	?	4.8µM*	5µM*	4µM*	2.8µM*
CCN1CCN(C(=O)c2cc3cc([N+](=O)[O-])ccc3oc2=O)CC1	6%	11%	-1%	8%	1%	-6%
O=C(Nc1ccc(CN2CCOCC2)cc1)c1cc2ccccc2o1	12%	?	3.8µM*	5.6µM*	1.6µM*	0.63µM*
Cc1cccc(NC(=O)c2ccc(COc3ccccc3)o2)n1	27%	27%	17µM*	nt	16%	27%
Cc1ccc(-n2cc(CNCC3CC(=O)N(C4CC4)C3)c(-c3cccc(C)c3)n2)cc1 (stereo unspecified)	-4%	?	21µM*	nt	-5%	9%
COCC(C)N=C1NN=C(c2cc(C)n(Cc3ccccc3Cl)c2C)CS1 (stereo unspecified)	?	?	7.6µM*	-16%	?	?
O=[N+]([O-])c1ccc(O)c(Nc2ncnc3ccc(Br)cc23)c1	-12%	13µM*	?	nt	1%	-2%
CCCCN(C)CCNC(=O)c1cc(-c2ccc(Cl)s2)nc2ccccc12	nt	nt	-1%	0%	nt	nt
Cc1cccc(NC(=S)NNC(=O)c2cccc([N+](=O)[O-])c2)c1	-2%	-6%	?	nt	-5%	2%
O=C(CSc1nnc(-c2n[nH]c3ccccc23)n1-c1ccccc1)Nc1ccccc1Cl	-19%	23µM*	0%	-20%	-4%	0%
COc1ccc(NC(=O)c2cncc(Br)c2)cc1S(=O)(=O)N1CCCCC1	-8%	15µM*	-1%	-33%	1%	-1%
COc1cc(/C=N/n2nnnc2Nc2ccccc2)cc(OC)c1OC	-2%	23µM*	?	14%	0%	-2%
C=CCn1c(C)cc(C(=O)COC(=O)COc2ccccc2C#N)c1C	8%	?	1.7µM*	nt	-2%	9%
c1ccc(CCNc2nc(-c3cccnc3)cs2)cc1	?	?	15µM*	?	?	?
